The panel holds about 83,000 compounds, 20% with a hit somewhere; the sample as a whole holds those more often.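 In brief: 96-well plates, 48 h treatment, single concentration, percent growth endpoint.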 Values without a mark were called inactive. The source made the active and inactive calls.
test system: UACC-62 melanoma; assay: NCI-60 one-dose screen, 48 h (100 = growth as untreated, 0 = no growth, -100 = all killed); settings: 10 µM unless noted
Procedure: Growth inhibition of the UACC-62 human tumor cell line is measured as a screen for anti-cancer activity. Cells are grown in 96 well plates and exposed to the test compound for 48 hours. Compounds are tested at a single concentration, which is 10^-5 M for most compounds. The reported endpoint is percent growth (GI% or GIPRCNT), where numbers from 0 - 100% represent growth inhibition, and numbers from -100% - 0 represent cell death. For example, a value of 40 represents 60% growth inhibition. A value of 0 means no net growth occurred over the course of the experiment. A value of -40 indicates 40% of cells at the beginning of the experiment died by the end of the experiment. A value of -100 means all cells are dead at the end of the experiment.
NCI-60 Human Tumor Cell Lines Screen was performed using the standard one-dose NCI protocol, which is described in more detail at https://dtp.cancer.gov/discovery_development/nci-60/default.htm.
Compounds with GIPRCNT values below 10 were considered active. Activity score was based on GIPRCNT using the following formula: […]
Score is 0 for GIPRCNT values of 100 or above, 50 for GIPRCNT values of 0, and 100 for GIPRCNT values of -100.

Row | SMILES | growth
1 | Cc1ccc(OC(=O)c2ccc(Cl)cc2)cc1 | 94.7%
2 | CC(C)C1=C[C@@]23CC[C@@H]4[C@](C)(CCC[C@@]4(C)C(=O)N4CCCNCC4)[C@H]2C[C@@H]1[C@H]1C(=O)CCC(=O)[C@H]13 | 98.2%
3 | COc1cc2c(cc1-c1c(C)noc1C)ncc1nc(C3CCCC3)n([C@H](C)COC(F)F)c12 | 20.7%
4 | Nc1n[nH]c2cc(F)c([C@@H]3Nc4ccc5[nH]ncc5c4[C@H]4C5CCC(C5)[C@@H]34)cc12 (stereo not given in full) | 31.5%
5 | O=C(Cc1ccc(/C=C/C(=O)c2ncc[nH]2)cc1)Nc1ccc(F)cc1 | 40.5%
6 | CC(C)(C)N1CCC1CN (stereo not given) | 112%
7 | NC(=O)c1cc(Cl)ccc1NC(=O)/C=C/c1ccccc1 | 47.7%
8 | O=C1NC(=O)C(c2ccc(Cl)cc2Cl)N1 (stereo not given) | 97.7%
9 | O=C1C=CC(=O)N1c1ccc2c(c1)Cc1cc(F)ccc1-2 | 91.6%
10 | O=C(COc1cccc(/C=C2\CSc3ccccc3C2=O)c1)Nc1nccs1 | 64.1%
11 | COc1ccc(S(=O)(=O)N2CC3(COC3)C2)cc1NC(=O)c1[nH]c(C)c2c1CCCCC2=O | 23.4%
12 | COc1ccc(/C=C\c2cc(OC)c(OC)c(OC)c2)cc1OCC(=O)Nc1ccc2nc(C)sc2c1 | 11.9%
13 | CN1CCN(c2nc(NCCCCNc3ccnc4cc(Cl)ccc34)c3ccccc3n2)CC1 | 63.9%
14 | C=C(C)C1CC(O)C2(C)CCCC3C2C1CC(C)C3(C)CC/C(C)=C/C(O)C1CCC(=O)c2c(OC)cc(OC)cc21 (stereo not given) | 36.5%
15 | CCOC(=O)n1cc(-c2nonc2-c2cn(C)c3ncccc23)c2ccccc21 | 64.6%
16 | CC(=O)O[C@H]1[C@@H]2OC(=O)C(CSc3ccccc3)[C@@H]2C[C@H]2O[C@]2(C)CC/C=C(\C)CCC[C@@H]1C (stereo not given in full) | 38.3%
17 | O=C(N/N=C/c1ccccc1O)c1ccccc1Nc1ccnc(C(F)(F)F)c1 | -19.1% (active)
18 | O=c1cc(/C(=C2/C=CC=N2)c2ccc[nH]2)c2cc(Cl)ccc2o1 | 42.9%
19 | O=C(O)COc1ccc(Cl)cc1C1CCCCC1 | 95.6%
20 | Cc1cc(N2CCCCC2)nc(NC2CCCC(Nc3ccnc4cc(Cl)ccc34)C2)n1 (stereo not given) | -86.2% (active)

Row | SMILES | growth
21 | CC[C@H]1OC(=O)[C@H](C)[C@@H](O[C@H]2C[C@@](C)(OC)[C@@H](O)[C@H](C)O2)[C@H](C)[C@@H](O[C@@H]2O[C@H](C)C[C@H](N(C)C)[C@H]2O)[C@](C)(O)C[C@H](C)CN(C)[C@H](C)[C@@H](O)[C@]1(C)O | 98.3%
22 | Cc1cc(N2CCN(c3ccnc4cc(Cl)ccc34)CC2)nc(N2CCOCC2)n1 | 84.3%
23 | CC1=CC(=NN=c2cc(C)n([O-])c(C)c2)C=C(C)[N+]1=O | 80.3%
24 | CCc1nnc(CNc2ccc(Cl)cc2)o1 | 93.7%
25 | CCCCCCN(CCCCCC)C(=N)c1ccnc2ccccc12 | 81.3%
26 | Cc1nn(-c2ccc(F)cc2)c2ncnc(Oc3ccc(NC(=O)Nc4ccc(Cl)c(C(F)(F)F)c4)cc3)c12 | 96.6%
27 | Cn1ncc2c(=O)nc3c(-c4ccccc4)n[nH]n3c21 | 96.7%
28 | COc1cccc(-c2nn(C(C)(C)C)cc2-c2ccnc(NCCCNS(=O)(=O)c3ccc(C)cc3)c2)c1 | 107%
29 | C#CC(F)(F)[C@]1(O)CC[C@H]2[C@@H]3CCC4=CC(=O)CCC4=C3[C@@H](c3ccc(C(C)=O)cc3)C[C@@]21C | 80.2%
30 | O=C(N(c1ccccc1)c1ccccc1)n1ccc2nc(Cl)nc(Cl)c21 | 51.9%
31 | O=C(Cn1cccc(Nc2ccccc2)c1=O)Nc1ccccc1 | 93.6%
32 | CCN(CC)c1ccc2c(c1)Oc1nc(N)c(C#N)c(N)c1C2Sc1ccc(SC)cc1 (stereo not given) | -14.4% (active)
33 | Brc1ccc(-c2csc(Nc3ccccn3)n2)cc1 | 75.5%
34 | c1ccc(-c2c(-c3ccccc3)[n+](Cc3ccc4ccccc4c3)c(-c3ccc(-c4nc5ccccc5s4)cc3)n2Cc2ccc3ccccc3c2)cc1 | -75.2% (active)
35 | C=C(C)[C@@H]1CC[C@]2(C(=O)OC)CC[C@]3(C)[C@H](CC[C@@H]4[C@@]5(C)C/C(=C/c6ccc(OC)cc6)C(=O)C(C)(C)[C@@H]5CC[C@]43C)[C@@H]12 | 99.7%
36 | O=C(CCCCC(=O)N/N=C\c1ccccc1O)N/N=C\c1ccccc1O | 13.5%
37 | O=C1c2cc3c(cc2-c2c1c1ccc(F)cc1c(=O)n2C[C@H](O)[C@H](O)[C@H](O)CO)OCO3 | -70.4% (active)
38 | COc1cc(C=Nc2oc(-c3ccccc3)c(-c3ccccc3)c2C#N)cc(CN2CCCCC2)c1O | 88.4%
39 | O=C1NC(=S)NC(=O)C1CC(=O)n1c(-c2ccccc2)nc2ccccc21 | 94.9%
40 | OCc1ccc(N2CCc3cccc(F)c3C2)cc1Cl | -11.2% [0.1 µM] (active)

Source: PubChem BioAssay (NCI)
